# From PubChem BioAssay (NCATS)
# Results filed as inconclusive are left out. A call without a number means that no potency is given here. Activity calls are given as the source filed them. The call rests on the fitted dose curve; in most records, active means well fitted cell-killing curve with a large enough effect; inconclusive means small, poorly fitted or top-dose-only effect, or effect the other way; inactive means no such curve, though single readings can be large or run the other way.
# Assay: Quantitative highthroughput screen to assess conditional lethalithy of SEM cells grown in RPMI1640 with unreated serum (RPMI+s) (AID 1963883); further: nearly all actives have a fitted effect of over 35% in size
# Conditions: SEM B-ALL cells, CellTiter-Glo viability, 48 h; series mostly up to 45.8 µM
# Description: Assay Provider: Jason Cantor Ph.D.
# Department of Biochemistry
# University of Wisconsin-Madison, Madison, WI, USA
# Chemical screening studies have identified drug sensitivities across hundreds of cancer cell lines but most putative therapeutics fail to translate. Discovery and development of drug candidates in models that more accurately reflect nutrient levels in human blood is a major challenge. Here we performed high-throughput screens in conventional versus Human Plasma-Like Medium (HPLM) to identify compounds that were "missed" when screening using the artificial culture condition. Sets of conditional anticancer compounds spanned phases of clinical development and included non-oncology drugs were assessed. […] We also traced conditional phenotypes for several chemotherapeutics to availability of HPLM-specific metabolites and confirmed others for compounds whose reported targets are encoded by nonessential genes. Our findings establish generalizable strategies for exploiting conditional lethality in HPLM to reveal therapeutic candidates and mechanisms of action in cancer cells.
# Described herein are the results of each viability screens against three cell lines: NOMO1 (an acute myeloid leukemia cell line); P12-Ichikawa (a T-cell acute lymphoblastic leukemia); and SEM (a B-cell ALL). Each assay was screened using 3 different cell culture media: homemade human plasma-Like medium with 10% dialyzed fetal bovine serum (HPLM+ds); RPMI1640 with 10% untreated FBS and 5mM glucose (RPMI+s); and RPMI1640 with 10% dialyzed fetal bovine serum and 5 mM glucose (RPMI+ds).
# PROTOCOL TABLE (as described by Inglese J, Shamu CE and Guy RK. 2007)
# SEQUENCE No. (e.g., 1, 2, 3, etc.); […] (e.g., Cells, Incubation, Reagent, etc.); VALUE and DESCRIPTION.
# 1; Cells; 5 uL; white, solid bottom 1536-well Greiner assay plate.
# 2; Compounds; 23 nL; Kalypsis pin tool (Wako USA) equipped with a 1536-well pin head to transfer to the assay plates.
# 3; Incubation; 48 hours; 37C incubation.
# 4; Reagent; 3 uL; CellTiter Glo (Promega).
# 5; Incubation; 5 min, room temperature
# 6; Detection; Luminescence, Viewlux PerkinElmer.
# NOTES (numbers refer to Sequence numbers above)
# 1. Briefly, 5 ul of cell reagent was dispensed using a Multidrop Combi Dispenser. The NOMO1 and SEM cells were plated at 500 cells/well and the P12-Ichikawa line at 1000 cells/well.
# 2. After seeding the cells, 23 nL of MIPE 4.1 library compounds (in DMSO) were added to each plate using a Kalypsys 1536 Pintool dispenser. Bortezomib at final concentration of […] and DMSO were added to each plate as positive and negative controls respectively. For each screen, MIPE 4.1 compounds were added over an eleven-point concentration range […] in 3-fold dilutions.
# 3. Each plate was covered with a stainless steel gasketed lid to prevent evaporation and incubated for 48 hour at 37C, 95% relative humidity, and 5% CO2.
# 4-5. Three microliter CellTilter-GloTM luminescent substrate mix (Promega) reagent was added to the assay plate and incubated at room temperature for 5 min.
# 6. The luminescence signal was measured using a ViewLux (PerkinElmer) multiplate reader with a 2 second exposure time per plate. Data for each compound were normalized as percent viability such that measurements for DMSO and the empty well controls in each plate were defined as 100% and 0%, respectively.
# Potency means the concentration at half of the fitted maximal effect.
row,Structure (SMILES),Potency
1,O=C1C=CC[C@@H]2[C@H]3CCCN4CCC[C@@H](CN12)[C@@H]34,inactive
2,CC(C)(O)C=CC(=O)[C@](C)(O)[C@H]1[C@H](O)C[C@]2(C)[C@@H]3CC=C4[C@@H](C=C(O)C(=O)C4(C)C)[C@]3(C)C(=O)C[C@@]12C,46.9 nM (active)
3,O=C1CC[C@@]2(O)[C@H]3Cc4ccc(O)c5c4[C@@]2(CCN3CC2CC2)[C@H]1O5,inactive
4,O=C(Nc1ccncc1)C(=O)c1cn(Cc2ccc(Cl)cc2)c2ccccc12,52.6 nM (active)
5,COc1cccc2c1[C@]13CCN(CC4CC4)[C@H](C2)[C@]1(OC)CCC(=O)C3,inactive
6,C[C@@H]1CC[C@H]2[C@@H](C)C(=O)O[C@@H]3O[C@@]4(C)CC[C@H]1[C@]32OO4,inactive
7,C=C(C)[C@H]1Cc2c(ccc3c2O[C@@H]2COc4cc(OC)c(OC)cc4[C@@H]2C3=O)O1,4180 nM (active)
8,CCOC(=O)Nc1ccc(NCc2ccc(F)cc2)cc1N,inactive
9,O=C(O)CNC(=O)c1c(O)c2ccccc2n(Cc2ccccc2)c1=O,inactive
10,NC1=NC(=O)N2CC12 (stereo not given),1870 nM (active)
11,C[C@@H]1CC[C@@]2(OC1)O[C@H]1C[C@H]3[C@@H]4CC=C5C[C@@H](O[C@@H]6O[C@H](CO)[C@@H](O[C@@H]7O[C@@H](C)[C@H](O)[C@@H](O)[C@@H]7O)[C@H](O)[C@@H]6O[C@@H]6O[C@@H](C)[C@H](O)[C@@H](O)[C@@H]6O)CC[C@]5(C)[C@@H]4CC[C@]3(C)[C@@H]1[C@H]2C,14800 nM (active)
12,CCCC[N+]1(C)[C@H]2CC(OC(=O)[C@H](CO)c3ccccc3)C[C@H]1[C@H]1O[C@H]12 (stereo not given in full),inactive
13,O=c1[nH]c2ccccc2n1CCCN1CCC(n2c(=O)[nH]c3cc(Cl)ccc32)CC1,inactive
14,CCNC(=O)C[C@@H]1N=C(c2ccc(Cl)cc2)c2cc(OC)ccc2-n2c(C)nnc21,1050 nM (active)
15,CC[C@@]1(O)C(=O)OCc2c1cc1n(c2=O)Cc2cc3ccccc3nc2-1,23.5 nM (active)
16,Cc1cc(SCc2sc(-c3ccc(C(F)(F)F)c(F)c3)nc2C)ccc1OCC(=O)O,inactive
17,c1cc2c(cc1[C@H]1OC[C@H]3[C@H]1CO[C@H]3c1ccc3c(c1)OCO3)OCO2,inactive
18,Cc1sc2c(c1C)C(c1ccc(Cl)cc1)=N[C@@H](CC(=O)OC(C)(C)C)c1nnc(C)n1-2,235 nM (active)
19,COC(=O)[C@@H](N)CCCN=C(N)N[N+](=O)[O-],inactive
20,CN(C)CCN(C)CCc1ccc(Cl)c(Cl)c1,inactive

row,Structure (SMILES),Potency
1,C[C@]12Cc3cn[nH]c3C[C@@H]1CC[C@@H]1[C@H]2CC[C@@]2(C)[C@H]1CC[C@]2(C)O,inactive
2,Cc1c(N)nc([C@H](CC(N)=O)NC[C@@H](N)C(N)=O)nc1C(=O)N[C@H](C(=O)N[C@@H](C)[C@H](O)[C@@H](C)C(=O)N[C@@H](C(=O)NCCc1nc(-c2nc(C(=O)NCCC[S+](C)C)cs2)cs1)[C@@H](C)O)C(O[C@H]1O[C@H](CO)[C@H](O)[C@@H](O)[C@@H]1O[C@H]1O[C@H](CO)[C@@H](O)[C@H](OC(N)=O)[C@H]1O)c1cnc[nH]1 (stereo not given in full),3320 nM (active)
3,CC(C)N[C@@H]1CCn2c(=O)[nH]c3cccc(c32)[C@@H]1O,inactive
4,COc1ccc2c(c1)[C@]13CCCCC1C(C2)N(C)CC3 (stereo not given in full),inactive
5,O=S(=O)(F)Cc1ccccc1,inactive
6,O=C(Oc1ccc([N+](=O)[O-])cc1)N1CCN(Cc2cccc(Oc3ccccc3)c2)CC1,inactive
7,CC1=C(O)C(=O)C=C2C1=CC=C1[C@@]2(C)CC[C@@]2(C)[C@@H]3C[C@](C)(C(=O)O)CC[C@]3(C)CC[C@]12C,2640 nM (active)
8,CC(N[C@H]1C[C@H]1c1ccccc1)c1ccc2c(c1)OCCO2 (stereo not given in full),inactive
9,NCC1(CC(=O)O)CCCCC1,inactive
10,CC(=O)OCC1=C(C(=O)O)N2C(=O)[C@@H](N)[C@@H]2SC1,inactive
11,COc1cc(OC)c(OC)cc1C=O,inactive
12,O=C(O)C(=O)c1cn(Cc2ccccc2)c2ccc(-c3ccc(OC(F)(F)F)cc3)cc12,inactive
13,C=C[C@@H]1CN2CCC1C[C@@H]2[C@@H](O)c1ccnc2ccccc12 (stereo not given in full),16600 nM (active)
14,CNC(=O)N1N=C(c2ccc(N)cc2)c2cc3c(cc2CC1C)OCO3 (stereo not given),8330 nM (active)
15,C[C@H]([C@H](O)CCC(C)(C)O)[C@H]1CC[C@@]2(O)C3=CC(=O)[C@@H]4C[C@@H](O)[C@@H](O)C[C@]4(C)[C@@H]3CC[C@]12C,inactive
16,CNCC(O)c1ccc(O)cc1 (stereo not given),inactive
17,O=C(O)CCCc1ccc(N(CCCl)CCCl)cc1,23500 nM (active)
18,CC(=O)N(C)c1cccc(-c2ccnc3c(C(=O)c4cccs4)cnn23)c1,inactive
19,COc1ccc(C(=O)c2c(C)n(CCN3CCOCC3)c3ccccc23)cc1,inactive
20,O=C(O)c1nn(Cc2ccc(Cl)cc2Cl)c2ccccc12,inactive
